These results are taken from PubChem BioAssay (NCI).

Test systems include SR leukemia; RPMI-8226 leukemia; OVCAR-8 ovarian; OVCAR-5 ovarian; OVCAR-4 ovarian; SK-OV-3 ovarian; IGROV1 ovarian; OVCAR-3 ovarian; HS 578T breast; NCI/ADR-RES ovarian.
What all share (assay): NCI-60 one-dose screen, 48 h (100 = growth as untreated, 0 = no growth, -100 = all killed)
Common to all, as to conditions: 10 µM unless noted

This is part of a sample that, as a whole, favours compounds with a hit. Of some 83,000 tested, about 20% had one in any assay.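 Testing used 96-well plates and a 48-hour single-concentration exposure. Example: -40 means 40% of the starting cells died.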 Values without a mark were called inactive. The source made the active and inactive calls. The calls were made as follows: active = growth percent below 10; inactive = the rest.

As to `COc1ccc(/C(C)=C(\c2ccc(OCCN3CCOCC3)cc2)c2ccc(OC(=O)C3CCCCC3)cc2)cc1`, the growth is 112% with SR leukemia; 97.9% with RPMI-8226 leukemia; 105% with OVCAR-8 ovarian; 98.4% in the assay with OVCAR-5 ovarian; 111% in the assay on OVCAR-4 ovarian; 101% with SK-OV-3 ovarian. Moreover, the growth in the assay with IGROV1 ovarian was 102%; with OVCAR-3 ovarian, 97.5%; with HS 578T breast it was 110%; in the assay with NCI/ADR-RES ovarian, 102%.
On to `CC1(C)C(N)=Nc2cc(OCCCCN3Cc4ccccc4C3)c(OCC3CC3)cc21`, for which the growth is 93.4% with SR leukemia; 100% in the assay on RPMI-8226 leukemia; 76.2% in the assay on OVCAR-8 ovarian; 80.3% in the assay on OVCAR-5 ovarian; 82.6% in the assay with OVCAR-4 ovarian; 89% in the assay with SK-OV-3 ovarian. Besides, the growth was 79.4% in the assay with IGROV1 ovarian, 78% in the assay with OVCAR-3 ovarian, 88.3% with HS 578T breast and 92.6% in the assay with NCI/ADR-RES ovarian.
As for `Nc1nc(Nc2cccnc2)sc1C(=O)c1ccccc1F`, the growth was 19.1% in the assay with SR leukemia; 17.7% in the assay on RPMI-8226 leukemia; 31.8% in the assay on OVCAR-8 ovarian; 26.2% with OVCAR-5 ovarian; 80.7% in the assay with OVCAR-4 ovarian; 85.9% in the assay with SK-OV-3 ovarian. Also, the growth in the assay on IGROV1 ovarian was 21.3%; in the assay on OVCAR-3 ovarian it was 9.96% (active); in the assay on HS 578T breast, 58.1%; with NCI/ADR-RES ovarian it was 48.3%.
As for `Cc1ccc(S(=O)(=O)OC[C@@]2(C)CC[C@]3(C)CC[C@]4(C)C(=CC[C@@H]5[C@@]6(C)CCCNC(C)(C)[C@@H]6CC[C@]54C)[C@@H]3C2)cc1`, the growth with SR leukemia is -39.3% (active); in the assay on RPMI-8226 leukemia it was -57.8% (active); in the assay with OVCAR-8 ovarian it was -50.2% (active); with OVCAR-5 ovarian, -84% (active); with OVCAR-4 ovarian, -78.5% (active); in the assay with SK-OV-3 ovarian it was 75.2%. Also, the growth is -84.9% (active) in the assay with IGROV1 ovarian, -95.8% (active) in the assay with OVCAR-3 ovarian, -20% (active) in the assay on HS 578T breast and -65.8% (active) with NCI/ADR-RES ovarian.
For `N#C/C(=N\Nc1ccc(Cl)cc1)C(=O)Nc1cc(-c2ccccc2)nn1-c1ccccc1`, the growth in the assay with SR leukemia is 89.4%; with RPMI-8226 leukemia, 1.81% (active); in the assay with OVCAR-8 ovarian, 25.6%; with OVCAR-5 ovarian, 81.6%; in the assay with OVCAR-4 ovarian, 36.8%; in the assay on SK-OV-3 ovarian it was 26.4%. For the same molecule, the growth was 19.9% with IGROV1 ovarian, 15.4% in the assay with OVCAR-3 ovarian, 47% in the assay on HS 578T breast and 29.7% with NCI/ADR-RES ovarian.
With `CCc1c2c(nc3ccc(OCc4ccc(B5OC(C)(C)C(C)(C)O5)cc4)cc13)-c1cc3c(c(=O)n1C2)COC(=O)[C@]3(O)CC`, the growth with SR leukemia was 11.8%; with RPMI-8226 leukemia, 10.4%; with OVCAR-8 ovarian it was 10.6%; with OVCAR-5 ovarian, 10%; in the assay on OVCAR-4 ovarian, 23.7%; in the assay on SK-OV-3 ovarian it was -1.58% (active). Moreover, the growth in the assay with IGROV1 ovarian is 12.8%; in the assay on OVCAR-3 ovarian, 0.732% (active); with HS 578T breast, 38.4%; in the assay on NCI/ADR-RES ovarian, 0.929% (active).
In the case of `Cc1cnc(C(=O)NNc2nc3sc4c(c3c(=O)[nH]2)C(C)CCC4)cn1` (stereo not given), the growth with SR leukemia is 21.4%; with RPMI-8226 leukemia, 29.3%; in the assay with OVCAR-8 ovarian, 15.3%; in the assay on OVCAR-5 ovarian it was 34.7%; in the assay on OVCAR-4 ovarian, 22.1%; in the assay with SK-OV-3 ovarian it was 16.2%. In addition, the growth with IGROV1 ovarian is 14.5%; in the assay with OVCAR-3 ovarian it was 31.5%; with HS 578T breast, 46.8%; with NCI/ADR-RES ovarian it was 11.7%.
Turning to `COc1ccc2c(c1)c(-c1nc(-c3c[nH]c4c(Cl)nccc34)cs1)cn2C`, the growth with SR leukemia is 32.1%; in the assay with RPMI-8226 leukemia, 78%; in the assay on OVCAR-8 ovarian, 95.1%; in the assay with OVCAR-5 ovarian it was 57.4%; with OVCAR-4 ovarian, 34%; with SK-OV-3 ovarian, 78.6%. Also, the growth is 56.5% in the assay on IGROV1 ovarian, 47.9% in the assay on OVCAR-3 ovarian, 87.6% in the assay with HS 578T breast and 95.5% in the assay with NCI/ADR-RES ovarian.
As to `CNC(=O)c1cc(Oc2ccc3nc(NC(=O)Nc4ccc(C(F)(F)F)cc4)sc3c2)ccn1`, the growth with SR leukemia is 70.6%; with RPMI-8226 leukemia, 70.4%; in the assay with OVCAR-8 ovarian, 48.5%; in the assay on OVCAR-5 ovarian it was 93.9%; in the assay on OVCAR-4 ovarian it was 37.7%; with SK-OV-3 ovarian it was 105%. For the same molecule, the growth with IGROV1 ovarian is 70.9%; with OVCAR-3 ovarian, 24%; in the assay on HS 578T breast it was 30%; in the assay with NCI/ADR-RES ovarian, 58.4%.
In the case of `CCOC(=O)c1nnn(Cc2cc(=O)oc3c2ccc2ccccc23)c1C`, the growth in the assay with SR leukemia is 97.6%; with RPMI-8226 leukemia, 103%; in the assay on OVCAR-8 ovarian, 98.1%; in the assay with OVCAR-5 ovarian, 102%; in the assay on OVCAR-4 ovarian, 97.6%; with SK-OV-3 ovarian, 104%. The growth with IGROV1 ovarian is 110%; with OVCAR-3 ovarian, 103%; in the assay with HS 578T breast, 100%; in the assay with NCI/ADR-RES ovarian, 108%.
In the case of `COc1ccc2nc3cc(Cl)ccc3c(NCCCNCCC(C)O)c2c1` (stereo not given), the growth is -37.3% (active) with SR leukemia; -19.8% (active) in the assay with RPMI-8226 leukemia; 0.828% (active) in the assay on OVCAR-8 ovarian; -18.8% (active) in the assay with OVCAR-5 ovarian; -28.9% (active) with OVCAR-4 ovarian; 3.74% (active) in the assay with SK-OV-3 ovarian. In addition, the growth in the assay on IGROV1 ovarian was -10.7% (active); in the assay with OVCAR-3 ovarian, -38.2% (active); in the assay on HS 578T breast it was 0.958% (active); in the assay on NCI/ADR-RES ovarian it was 43.7%.
In the case of `COc1cc(/C=N/NC(=O)CCN2c3ccccc3Sc3ccccc32)cc(OC)c1OC`, the growth with SR leukemia was 72%; in the assay with RPMI-8226 leukemia it was 54.7%; in the assay with OVCAR-8 ovarian it was 86.5%; in the assay on OVCAR-5 ovarian it was 89%; in the assay with OVCAR-4 ovarian it was 68.3%; with SK-OV-3 ovarian, 105%. In addition, the growth with IGROV1 ovarian was 91.2%; in the assay with OVCAR-3 ovarian, 99.5%; in the assay on HS 578T breast, 93.7%; in the assay on NCI/ADR-RES ovarian, 87.6%.
